Results as given in PubChem BioAssay (NCI).
Several values for one entry are separate records, joined by “and”; a condition that tells them apart may be missing. Identical values can stand only once. This is part of a sample that, as a whole, favours compounds with a hit. Of some 83,000 tested, about 20% had one in any assay.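 Testing used 96-well plates and a 48-hour single-concentration exposure. Example: -40 means 40% of the starting cells died.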 Values without a mark were called inactive. Activity calls are given as the source filed them. Rule for the calls: active = growth percent below 10; inactive = the rest.

What follows are compounds tested on MDA-MB-468 breast (assay: NCI-60 one-dose screen, 48 h (100 = growth as untreated, 0 = no growth, -100 = all killed)). Conditions: 10 µM unless noted.
For `Cc1cc(N2CCCC2)nc(NC2CCCC(Nc3ccnc4cc(Cl)ccc34)C2)n1` (stereo unspecified), the growth was -56.1% (active).
With `O=C1CSC(c2ccccc2Cl)N1c1nnc(Cn2nnc3ccccc32)o1` (stereo unspecified) the growth was 82.7%.
For `Oc1c(I)cc(I)cc1CNCCN(Cc1ccccn1)Cc1ccccn1`, the growth was -61.2% (active).
With `O=C(Nc1ccccc1)Oc1c(Cl)c(Cl)c(Cl)c(Cl)c1Cl` the growth was 116% and 98.8%.
For `CCOC(=O)CCN(CCC(=O)OCC)c1ccccc1`, the growth was 96.6%.
Compound `CC1(C)C2CC=C(/C=N/NC(=O)C3CCC(=O)N3)C1C2` (stereo unspecified) has a growth of 114%.
With `O=C(O)c1cccc(-n2ncc(Cl)c(Cl)c2=O)c1` the growth was 74.5%.
In the case of `C/C(=N\NC(=S)N1CCCC1)c1ccccn1`, the growth was -31.9% (active).
For `Cc1nc2sccn2c1-c1csc(Nc2cccc(Cl)c2C)n1`, the growth was -13% (active).
For `CCCCNc1cc(-c2cn[nH]c2-c2cc(C)cc(OC)c2)nc(-c2cccnc2)n1`, the growth was 78.4%.
`CCOc1ccc(Nc2ccnc3cc(Cl)ccc23)cc1` was tested, and the growth was -1.66% (active).
Compound `OCCOCC(F)(F)F` has a growth of 106%.
Compound `NC(=O)NS(=O)(=O)c1ccc(N2N=C(C(F)(F)F)CC2c2cc(C(F)(F)F)cc(C(F)(F)F)c2)cc1` (stereo unspecified) has a growth of 70.1%.
With `Cc1cc2nc(-c3c(N)ncc(C#N)c3-c3ccc(Cl)cc3)[nH]c2cc1C` the growth was 66%.
`COc1ccc(-c2nc(C#N)c(NCC(c3ccco3)N3CCCC3)o2)cc1` (stereo unspecified) gave a growth of 49.2%.
`CC(=O)N(C)C1CCc2c(sc(NC(=O)c3ccc(C(C)(C)C)cc3)c2C(N)=O)C1` (stereo unspecified) showed a growth of 86.6%.
